Source: the supplement of paper PMC10849652
Of roughly 8,800 targets only a part is listed; those with a hit were picked by preference. About 0.5% of all pairs of compound and target were hits. A number with no mark means an inactive call.

How the values were obtained:
Assay in all cases: log2 fold change, soluble protein after heating vs DMSO (PISA); higher = thermal stabilisation; K562 lysate, 10 uM; active = over 0.2 and 3.5 SD of the protein, either way, in both replicates (recomputed)
[1] = compound: NCC(=O)Nc1ccc(-n2nc(C(F)(F)F)cc2-c2ccc3c(ccc4ccccc43)c2)cc1
Method in brief: (§1)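 Dounce homogenisation of K562 pellets in PBS pH 7.4 with 1 mM MgCl2 produced a crude extract, used at 1 mg/mL protein. Exposure to 10 μM compound lasted 30 min, and aliquots were then heated for 3 min across 48°C-58°C, pooled and brought to 0.5% NP-40 at 4°C. The supernatant after 21,000xg for 90 min was quantified by TMTpro 16plex LC-MS/MS with channel sums equalised. Duplicate values are given as log-two fold change in thermal stability relative to solvent controls.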

vorinostat = compound: O=C(CCCCCCC(=O)Nc1ccccc1)NO [vorinostat]
Method in brief: as §1

silmitasertib = compound: O=C(O)c1ccc2c(c1)nc(Nc1cccc(Cl)c1)c1ccncc12 [silmitasertib]
Method in brief: as §1

[2] = compound: O=C1NC(=O)C(c2cnc3ccccn23)=C1c1cn2c3c(cc(F)cc13)CN(C(=O)N1CCCCC1)CC2
Method in brief: as §1

entospletinib = compound: c1cn2cc(-c3ccc4cn[nH]c4c3)nc(Nc3ccc(N4CCOCC4)cc3)c2n1 [entospletinib]
Method in brief: as §1

Sequence of UniProt Q8N4L2 (Q8N4L2 whole entry, looked up): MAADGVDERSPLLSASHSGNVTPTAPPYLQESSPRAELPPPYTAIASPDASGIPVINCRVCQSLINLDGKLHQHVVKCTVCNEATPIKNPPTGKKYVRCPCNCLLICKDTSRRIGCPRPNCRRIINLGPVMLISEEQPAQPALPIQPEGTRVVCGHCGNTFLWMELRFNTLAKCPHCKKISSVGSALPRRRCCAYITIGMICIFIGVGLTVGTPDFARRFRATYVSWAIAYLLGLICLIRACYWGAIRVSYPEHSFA
Sequence of UniProt P42356 (P42356 whole entry, looked up): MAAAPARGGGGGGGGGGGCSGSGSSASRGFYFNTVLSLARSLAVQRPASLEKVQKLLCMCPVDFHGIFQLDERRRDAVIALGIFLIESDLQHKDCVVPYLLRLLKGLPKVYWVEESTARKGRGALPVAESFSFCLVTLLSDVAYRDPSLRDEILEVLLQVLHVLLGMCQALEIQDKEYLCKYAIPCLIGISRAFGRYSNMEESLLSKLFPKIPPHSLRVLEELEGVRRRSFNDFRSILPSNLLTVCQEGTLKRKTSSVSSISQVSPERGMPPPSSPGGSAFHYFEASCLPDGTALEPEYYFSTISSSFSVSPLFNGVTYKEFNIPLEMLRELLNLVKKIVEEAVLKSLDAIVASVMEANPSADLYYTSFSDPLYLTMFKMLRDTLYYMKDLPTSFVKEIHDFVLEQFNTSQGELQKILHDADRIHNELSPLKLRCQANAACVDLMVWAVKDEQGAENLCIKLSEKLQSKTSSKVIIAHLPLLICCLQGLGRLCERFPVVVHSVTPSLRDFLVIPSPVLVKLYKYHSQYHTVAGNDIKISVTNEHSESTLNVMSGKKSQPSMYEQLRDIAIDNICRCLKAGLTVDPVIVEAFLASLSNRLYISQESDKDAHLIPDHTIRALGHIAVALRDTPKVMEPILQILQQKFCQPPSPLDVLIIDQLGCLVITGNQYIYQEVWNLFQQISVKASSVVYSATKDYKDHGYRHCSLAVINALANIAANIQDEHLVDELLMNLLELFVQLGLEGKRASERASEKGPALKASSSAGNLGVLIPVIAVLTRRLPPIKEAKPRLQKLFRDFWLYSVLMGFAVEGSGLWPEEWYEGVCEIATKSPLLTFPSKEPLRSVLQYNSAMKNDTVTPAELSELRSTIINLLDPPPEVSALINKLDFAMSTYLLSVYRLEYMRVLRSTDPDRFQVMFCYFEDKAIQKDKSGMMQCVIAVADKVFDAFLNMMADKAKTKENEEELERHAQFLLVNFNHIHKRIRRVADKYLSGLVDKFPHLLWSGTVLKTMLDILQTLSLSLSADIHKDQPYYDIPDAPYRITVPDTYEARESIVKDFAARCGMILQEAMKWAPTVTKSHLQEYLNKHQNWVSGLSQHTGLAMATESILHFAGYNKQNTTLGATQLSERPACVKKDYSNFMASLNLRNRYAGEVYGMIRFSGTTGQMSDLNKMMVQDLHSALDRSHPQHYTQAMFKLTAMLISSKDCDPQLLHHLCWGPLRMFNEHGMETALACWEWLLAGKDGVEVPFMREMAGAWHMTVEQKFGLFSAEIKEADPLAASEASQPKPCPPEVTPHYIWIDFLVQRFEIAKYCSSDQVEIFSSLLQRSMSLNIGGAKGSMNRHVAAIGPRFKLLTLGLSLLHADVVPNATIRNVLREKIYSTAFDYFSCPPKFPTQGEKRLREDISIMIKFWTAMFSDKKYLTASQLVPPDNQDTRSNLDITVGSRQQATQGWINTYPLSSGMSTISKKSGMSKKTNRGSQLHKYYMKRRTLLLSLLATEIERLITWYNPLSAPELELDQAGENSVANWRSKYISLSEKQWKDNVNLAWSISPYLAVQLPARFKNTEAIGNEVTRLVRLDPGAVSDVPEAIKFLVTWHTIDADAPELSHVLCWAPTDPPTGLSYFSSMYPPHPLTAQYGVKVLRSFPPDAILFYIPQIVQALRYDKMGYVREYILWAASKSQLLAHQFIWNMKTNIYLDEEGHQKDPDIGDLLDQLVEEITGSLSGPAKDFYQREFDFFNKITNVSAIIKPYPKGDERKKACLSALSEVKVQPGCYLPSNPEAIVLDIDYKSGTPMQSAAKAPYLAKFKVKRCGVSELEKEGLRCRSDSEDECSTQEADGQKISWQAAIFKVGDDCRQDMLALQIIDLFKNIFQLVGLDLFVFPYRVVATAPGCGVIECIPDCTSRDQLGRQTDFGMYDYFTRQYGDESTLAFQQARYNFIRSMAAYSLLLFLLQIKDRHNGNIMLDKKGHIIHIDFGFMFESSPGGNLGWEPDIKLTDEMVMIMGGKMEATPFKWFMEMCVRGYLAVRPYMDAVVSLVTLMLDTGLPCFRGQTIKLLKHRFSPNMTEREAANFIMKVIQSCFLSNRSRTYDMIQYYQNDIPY
Sequence of UniProt P35236 (P35236 whole entry, looked up): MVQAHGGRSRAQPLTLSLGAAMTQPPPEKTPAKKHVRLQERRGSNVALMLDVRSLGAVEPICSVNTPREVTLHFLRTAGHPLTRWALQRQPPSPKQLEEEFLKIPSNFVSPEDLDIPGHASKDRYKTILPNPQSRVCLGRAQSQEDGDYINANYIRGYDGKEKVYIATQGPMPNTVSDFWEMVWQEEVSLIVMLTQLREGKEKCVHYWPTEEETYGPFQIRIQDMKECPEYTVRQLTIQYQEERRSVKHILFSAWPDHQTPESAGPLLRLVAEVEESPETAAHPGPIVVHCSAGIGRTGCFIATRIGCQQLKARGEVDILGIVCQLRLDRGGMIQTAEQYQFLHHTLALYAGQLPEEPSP
Sequence of UniProt P17706 (P17706 whole entry, looked up): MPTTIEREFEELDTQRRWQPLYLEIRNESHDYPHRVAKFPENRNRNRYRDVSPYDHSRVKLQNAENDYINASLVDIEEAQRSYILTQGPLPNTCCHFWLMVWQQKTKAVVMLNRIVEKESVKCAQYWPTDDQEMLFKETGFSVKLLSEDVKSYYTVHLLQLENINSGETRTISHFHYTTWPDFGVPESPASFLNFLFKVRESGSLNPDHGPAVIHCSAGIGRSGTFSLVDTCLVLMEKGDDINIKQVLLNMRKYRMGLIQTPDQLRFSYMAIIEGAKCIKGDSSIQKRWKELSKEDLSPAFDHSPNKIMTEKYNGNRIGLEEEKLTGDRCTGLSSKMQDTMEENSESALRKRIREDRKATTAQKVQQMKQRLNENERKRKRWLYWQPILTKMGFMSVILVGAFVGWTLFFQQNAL
Sequence of UniProt P23219 (P23219 whole entry, looked up): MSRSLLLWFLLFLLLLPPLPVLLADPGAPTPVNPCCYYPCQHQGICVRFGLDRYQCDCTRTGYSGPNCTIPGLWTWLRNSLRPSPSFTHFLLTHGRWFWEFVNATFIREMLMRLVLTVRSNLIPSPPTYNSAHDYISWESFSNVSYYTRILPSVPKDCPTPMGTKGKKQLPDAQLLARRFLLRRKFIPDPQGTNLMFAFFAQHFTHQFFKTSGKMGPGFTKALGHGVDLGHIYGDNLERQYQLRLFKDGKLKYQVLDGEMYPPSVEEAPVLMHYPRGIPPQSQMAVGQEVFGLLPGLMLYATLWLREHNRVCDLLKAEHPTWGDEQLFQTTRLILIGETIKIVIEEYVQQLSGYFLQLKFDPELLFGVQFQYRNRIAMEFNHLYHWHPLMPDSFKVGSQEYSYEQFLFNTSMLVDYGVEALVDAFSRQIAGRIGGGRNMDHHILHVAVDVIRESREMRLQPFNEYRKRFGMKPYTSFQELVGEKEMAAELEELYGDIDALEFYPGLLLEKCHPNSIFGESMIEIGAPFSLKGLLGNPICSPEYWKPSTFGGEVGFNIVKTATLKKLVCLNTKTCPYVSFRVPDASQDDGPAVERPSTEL
Sequence of UniProt Q9Y606 (Q9Y606 whole entry, looked up): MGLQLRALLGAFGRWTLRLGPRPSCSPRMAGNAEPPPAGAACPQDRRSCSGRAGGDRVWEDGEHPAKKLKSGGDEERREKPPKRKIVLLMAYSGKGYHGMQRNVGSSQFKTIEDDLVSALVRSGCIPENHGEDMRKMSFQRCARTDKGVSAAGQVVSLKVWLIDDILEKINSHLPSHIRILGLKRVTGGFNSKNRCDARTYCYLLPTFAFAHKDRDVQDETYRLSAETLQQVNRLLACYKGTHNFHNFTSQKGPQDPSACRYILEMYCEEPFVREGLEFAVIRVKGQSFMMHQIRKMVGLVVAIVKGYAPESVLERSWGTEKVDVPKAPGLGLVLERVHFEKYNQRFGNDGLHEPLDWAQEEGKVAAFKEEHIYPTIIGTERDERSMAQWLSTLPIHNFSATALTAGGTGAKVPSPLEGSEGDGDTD
Sequence of UniProt O75569 (O75569 whole entry, looked up): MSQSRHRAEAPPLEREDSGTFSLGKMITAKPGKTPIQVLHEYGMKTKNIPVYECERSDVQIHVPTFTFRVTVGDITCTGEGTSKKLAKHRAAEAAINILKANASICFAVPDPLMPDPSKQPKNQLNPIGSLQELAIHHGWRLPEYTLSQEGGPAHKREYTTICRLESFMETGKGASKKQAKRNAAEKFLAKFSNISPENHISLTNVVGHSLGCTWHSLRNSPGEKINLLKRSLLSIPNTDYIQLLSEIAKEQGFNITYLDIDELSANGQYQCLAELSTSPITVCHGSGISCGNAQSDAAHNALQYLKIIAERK

Target | log2 fold change [1] | log2 fold change (vorinostat) | log2 fold change (silmitasertib) | log2 fold change [2] | log2 fold change (entospletinib)
PUS1 (UniProt Q9Y606) | 0.04 | -0.321 (active) | 0.041 | -0.013 | -0.022
PIP4P2 (UniProt Q8N4L2) | 0.004 | 0.029 | 0.034 | 0.034 | -0.05
PFKP (UniProt Q01813) | 0.004 | 0.009 | 0.008 | 0.03 | 0.049
PTGS1 isoform 6 (UniProt P23219) | -0.013 | 0.05 | -0.033 | 0.003 | -0.017
PRKRA (UniProt O75569) | 0.023 | -0.773 (active) | -0.022 | 0.024 | 0.041
POLR2B (UniProt P30876) | 0.03 | -0.344 (active) | 0.034 | 0.024 | -0.008
PI4KA (UniProt P42356) | -0.011 | -0.426 (active) | 0.077 | 0.004 | 0.031
PTPN2 (UniProt P17706) | -0.005 | -0.298 (active) | 0.024 | -0.002 | 0.07
PTPN7 isoform 3 (UniProt P35236) | 0.031 | -0.491 (active) | 0.01 | -0.044 | -0.008
